Laboratory results taken from PubChem BioAssay (NCI).
Compounds without any hit were thinned out: in the full panel of roughly 83,000, 20% have a hit.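 Cell lines were cultured in 96-well plates, exposed to a single compound concentration, and assessed for percent growth 48 hours later.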 A number with no mark means an inactive call. Active and inactive are the calls of the source. Rule for the calls: active = growth percent below 10; inactive = the rest.

Columns and labels:
Assay in all cases: NCI-60 one-dose screen, 48 h (100 = growth as untreated, 0 = no growth, -100 = all killed)
NCI-H23 lung = conditions: 10 µM unless noted
NCI-H226 lung = conditions: 10 µM unless noted
NCI-H322M lung = conditions: 10 µM unless noted
NCI-H460 lung = conditions: 10 µM unless noted
HOP-92 NSCLC = conditions: 10 µM
NCI-H522 lung = conditions: 10 µM
A549/ATCC NSCLC = conditions: 10 µM unless noted
786-0 renal = conditions: 10 µM unless noted
COLO 205 colon = conditions: 10 µM unless noted

SMILES	growth (NCI-H23 lung)	growth (NCI-H226 lung)	growth (NCI-H322M lung)	growth (NCI-H460 lung)	growth (HOP-92 NSCLC)	growth (NCI-H522 lung)	growth (A549/ATCC NSCLC)	growth (786-0 renal)	growth (COLO 205 colon)
CCCC(C)c1cc(Cc2cc(Cl)cc(Cl)c2O)c(O)c(Cc2cc(Cl)cc(Cl)c2O)c1 (stereo not given)	-6.96% (active)	-4.21% (active)	9.16% (active)	3.71% (active)	-19.2% (active)	4.06% (active)	15%	6.89% (active)	23.9%
CCCCCc1ccnc(CC(=O)c2ccc(OC)cc2)c1	93.8%	88.6%	104%	95.2%	69.5%	66.6%	–	98.9%	87.3%
CC(=O)N1N=C(c2ccc(Cl)cc2)CC1c1cn(-c2ccccc2)nc1-c1ccc([N+](=O)[O-])cc1 (stereo not given)	101%	93.6%	83.1%	101%	117%	103%	108%	104%	93.9%
COc1cc(NC(=O)CSc2nc3ccc(Cl)cc3c(=O)n2-c2ccc(F)cc2)cc(OC)c1OC	85.2%	83.2%	86.9%	91.3%	36%	79.5%	83.8%	75.2%	107%
Cn1c2c(cc(S(=O)(=O)c3ccccc3)c1=O)CCc1c-2cnn1-c1ccc(Cl)cc1	69.7%	-14.8% (active)	38.9%	20.3%	-34.2% (active)	-11.3% (active)	8.48% (active)	–	77.5%
O=c1oc2ccc3ccccc3c2cc1-c1ccnc2[nH]c(=S)[nH]c(=O)c12	94.7%	94.5%	92.9%	103%	88.3%	88%	97%	97.5%	111%
CCOC(=O)C1CCCN1C(=O)C1(NC(C)=O)CCCC1 (stereo not given)	100%	104%	91.3%	98.2%	84.7%	107%	101%	102%	105%
COc1ccc(CN2C(=O)/C(=C\C(=O)c3ccc(OCCN4CCCCC4)cc3)c3ccccc32)cc1	74.5%	89.6%	91.4%	94.7%	39%	26%	96.4%	37.4%	76.7%
COc1cc2cc3cc4cc(OC)c(OC)cc4c(C)[n+]3cc2cc1OC (tested in a mixture with another compound)	89%	80%	89.8%	89.1%	143%	56.4%	–	66.5%	111%
COc1cc(/C=C/C(=O)c2ccc(F)cc2)ccc1OCCCCOc1cc2c(cc1OC)C(=O)N1CCCC1C=N2 (stereo not given)	-33.9% (active)	-8.87% (active)	88.1%	-49.5% (active)	-43.9% (active)	-61.1% (active)	45.9%	–	-45.2% (active)
FC(F)(F)c1cccc(-c2[nH]ncc2-c2nnnn2-c2ccccc2)c1	73.9%	76.2%	57.7%	21.8%	34.2%	23%	41.8%	58.2%	36%
CC(=O)OC1CC2C3CCC4C[C@@H](NC(=O)C=C(C)C)CC[C@]4(C)C3CC[C@]2(C)[C@H]1C(C)N(C)C (stereo not given in full)	40.6%	30.5%	-2.28% (active)	-39.9% (active)	-36.2% (active)	61.2%	11.6%	–	-84% (active)
Cc1[nH]n(C(=S)Nc2nc3cc(Cl)c(F)cc3s2)c(=O)c1N=Nc1ccc(F)c(Cl)c1	97.4%	95.7%	119%	106%	71.2%	123%	40.1%	–	109%
O=c1[nH]c(=S)[nH]c(O)c1/C=C1\C=Nc2ccccc21	82.5%	90.5%	110%	79.5%	54.2%	91.5%	–	107%	78.8%
C/C(=N\Nc1cccc(Cl)n1)c1ccccn1	16.8%	-3.86% (active)	23.7%	5.39% (active)	40.5%	24.6%	9.19% (active)	8.33% (active)	10.6%
CCOC(=O)C1C(=O)C(=O)N(C(C)C)C1C(=O)OCC (stereo not given)	97.3%	100%	104%	106%	83%	118%	–	107%	118%
C#CCCCCCCC[C@@H]1OC(=O)[C@H]([C@@H](C)CC)NC(=O)[C@@H]([C@@H](C)CC)NC(=O)CC(=O)[C@@H]1C	99.2%	86.1%	96.9%	102%	77.3%	90.7%	107%	109%	119%
O=C1N/C(=N\c2nnc(-c3ccc(O)cc3)s2)S/C1=C\c1ccccc1O	95.2%	99.6%	91.9%	102%	81.7%	93.6%	103%	97.5%	114%
CC1(c2ccc(Br)cc2)NC(=O)NC1=O (stereo not given)	105%	110%	103%	104%	89.6%	102%	93.3%	96%	113%
CC1=C(C)C(=O)C(C(C)C2=C(C)C(=O)C(C)=C(C)C2=O)=C(C)C1=O	84.6%	124%	111%	95.9%	114%	91.2%	102%	88.1%	104%
COC(=O)c1ccc2[nH]c(O)c(C(=Nc3ccc(N(C)C(=O)CN4CCN(C)CC4)cc3)c3ccc(CCO)cc3)c2c1	57.1%	57%	66.5%	74.6%	66.6%	33.3%	95.4%	44.2%	18.1%
O=[N+]([O-])c1ccc(-c2ncc(-c3ccc(O)cc3O)[nH]2)cc1	105%	102%	116%	109%	88.5%	124%	44.9%	–	112%
COc1ccc(/C=C/C(=O)/C=C/c2cc3ccccc3[nH]c2=O)cc1	70.4%	90.9%	109%	92.7%	89.8%	48.8%	51.3%	93.1%	55.8%
O=Nc1c(-c2c(O)[nH]c3cc(Br)ccc23)[nH]c2ccccc12	-80.8% (active)	-39.4% (active)	16.6%	-72.8% (active)	14.4%	-29% (active)	-61.9% (active)	6.13% (active)	-100% (active)
Oc1ccccc1/C=N/N=C/c1c(O)ccc2ccccc12	82%	90.8%	107%	88%	66.9%	84%	95.6%	107%	104%
Cc1nc(NC(=O)NC2CCCCC2)sc1C(=O)NN	101%	103%	101%	112%	-17.1% (active)	0.452% (active)	102%	113%	119%
Clc1ccc(N/N=C(\c2ccccc2)c2ccccn2)nc1	19.2%	5.46% (active)	16.3%	1.31% (active)	31.3%	1.35% (active)	3.53% (active)	12.7%	15.9%
COc1ccc(C(O)(c2ccccc2)C(C(=O)O)c2ccccc2)cc1 (stereo not given)	102%	106%	105%	116%	63%	98.5%	–	103%	111%
NNC(=O)CNc1ccc2ccccc2c1	101%	109%	115%	113%	70.4%	98.5%	115%	105%	109%
Cc1nc(N)sc1C(=O)NCCO	106%	97.2%	127%	115%	-17.9% (active)	34.5%	111%	129%	126%
